H1.0 immunofluorescence intensity data for 14 compounds are collected here from the supplement of paper PMC7156485.

Unmarked numbers belong to inactive results.
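Note: TDF is a line of transformed human dermal fibroblasts of mesenchymal origin.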

This assay has as its system TDF. As to the kind of experiment: H1.0 immunofluorescence intensity relative to DMSO (% of DMSO); higher = stronger H1.0 induction, active = 120 or more. Conditions: concentration: 10 µM; 24 h. The gist of the method:
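Using 384-well plates with 800 cells per well in RPMI plus 10% FBS, HCC1569 and TDF cells were exposed to compounds at 10 µM, in triplicate, for 24 h at 37 °C. Imaging of six fields per well at ×10 followed H1.0 and DAPI staining. The reported quantity, H1.0 nuclear intensity or cell number, is a median of replicates given as percent of the plate control, and HCC1569 values were smoothed for positional effects.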
With `CCOC(=O)C(C)(C)Oc1ccc(Cl)cc1` [Clofibrate], the H1.0 immunofluorescence intensity was 99.5. Take `C=CC(C)(O)CCC1C(=C)CCC2C(C)(C)CCCC12C` (centres undefined) [Manool]: the H1.0 immunofluorescence intensity is 99.4. The figure for `NC(CCC(=O)NC(CSN=O)C(=O)NCC(=O)O)C(=O)O` (centres undefined) [S-Nitrosoglutathione] is 88.7; for `CS(=O)(=O)c1ccc(-c2cc(Br)sc2-c2ccc(F)cc2)cc1` it is 96.8.

Regarding `Br.CN(C)CCCC1(c2ccc(F)cc2)OCc2cc(C#N)ccc21` (centres undefined) [Citalopram hydrobromide], the H1.0 immunofluorescence intensity was 96. Then `Cn1ccnc1` [1-Methylimidazole], with 97.4; and `CC(C)(C)C(=O)OCOC(=O)[C@@H]1N2C(=O)[C@@H](/N=C/N3CCCCCC3)[C@H]2SC1(C)C`, with 89. The figure for `CCCCCC#CCC#CCC#CCC#CCCCC(=O)O` [5,8,11,14-Eicosatetraynoic acid] is 93.3. With `COC(=O)c1c(C)[nH]c(C)c1C(=O)c1ccccc1Cc1ccccc1`, the H1.0 immunofluorescence intensity was 92.3. The figure for `CNCCC(Oc1ccccc1OC)c1ccccc1.Cl` (centres undefined) [Nisoxetine.HCl] is 92.1; for `CCC=CCC=CCC=CCC=CCC=CCCCC(=O)O` it is 90.4. The figure for `Cc1nc(N)sc1-c1ccnc(Nc2ccc(N3CCOCC3)cc2)n1` is 105; for `Cn1c(=O)c(-c2c(Cl)cccc2Cl)cc2cnc(Nc3ccc(N4CCOCC4)cc3)nc21` it is 154 (active). The figure for `Cc1[nH]c2ccccc2c1CC(=O)N[C@@H](Cc1ccccc1)C(=O)N(C)c1ccccc1` is 88.8.
